Data from PubChem BioAssay.
The source made the active and inactive calls.

Tests used:
[1] = system: Plasmodium falciparum Sir2 (PF13_0152, Sir2A); experiment: Plasmodium falciparum Sir2A binding compounds – biochemical, small-molecule microarray, 635 nm fluorescence, primary screen (AID 1098); conditions: fluorescence 635 nm, higher = more signal;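 also: score merges spot fluorescence intensity with its signal-to-noise ratio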
[2] = probe aDKK1 binding to arrayed compounds – biochemical, biotinylated probe, 635/667 nm fluorescence, primary screen (AID 1099); conditions: small-molecule microarray, higher = more signal;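 also: score merges 667nm spot fluorescence with signal to noise across triplicate slides; reference of the scale not given here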
[3] = probe aCHRDL2 binding to arrayed compounds – biochemical, biotinylated probe, 635/667 nm fluorescence, primary screen (AID 1100); conditions: small-molecule microarray, higher = more signal
[4] = change in splice reporter luminescence, either direction, cell-based, HEK293, spliceosome inhibition project, primary screen (AID 1101); conditions: HEK293 splicing luciferase reporter, 24 h, higher = more signal, called active from +8 up or from −8 down;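 also: HEK293 cells carrying a splicing-competent luciferase reporter gene; test concentration not given here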
[5] = biological target: Fibroblast growth factor 10 (Homo sapiens) (UniProt O15520); experiment: compounds binding fibroblast growth factor 10 – biochemical, small-molecule microarray, 635 nm fluorescence, primary screen (AID 1102); conditions: FGF10 binding, fluorescence 635 nm, higher = more signal
Sequence of Fibroblast growth factor 10 (Homo sapiens) (O15520 whole entry, looked up): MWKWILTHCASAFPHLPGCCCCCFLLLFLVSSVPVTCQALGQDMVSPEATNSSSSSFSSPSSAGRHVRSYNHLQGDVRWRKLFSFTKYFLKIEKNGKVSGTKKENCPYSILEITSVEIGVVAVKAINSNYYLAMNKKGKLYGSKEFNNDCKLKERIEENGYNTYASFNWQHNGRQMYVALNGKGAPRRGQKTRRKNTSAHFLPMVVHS

[6] = system: glycogen synthase kinase-3 (GSK3A per assay name; protocol says GSK3B); experiment: compounds binding glycogen synthase kinase-3 – biochemical, small-molecule microarray, 635 nm fluorescence, GSK3A, primary screen (AID 1103); conditions: fluorescence 635 nm, higher = more signal; also: the record names both GSK3A and GSK3B
[7] = biological target: Epidermal growth factor receptor (Homo sapiens) (UniProt P00533); experiment: compounds binding epidermal growth factor receptor – biochemical, small-molecule microarray, 635 nm fluorescence, primary screen (AID 1104); conditions: EGFR binding, higher = more signal;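 also: score merges 667 nm emission intensity with spot signal to noise over triplicate slides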
Sequence of Epidermal growth factor receptor (Homo sapiens) (P00533 whole entry, looked up): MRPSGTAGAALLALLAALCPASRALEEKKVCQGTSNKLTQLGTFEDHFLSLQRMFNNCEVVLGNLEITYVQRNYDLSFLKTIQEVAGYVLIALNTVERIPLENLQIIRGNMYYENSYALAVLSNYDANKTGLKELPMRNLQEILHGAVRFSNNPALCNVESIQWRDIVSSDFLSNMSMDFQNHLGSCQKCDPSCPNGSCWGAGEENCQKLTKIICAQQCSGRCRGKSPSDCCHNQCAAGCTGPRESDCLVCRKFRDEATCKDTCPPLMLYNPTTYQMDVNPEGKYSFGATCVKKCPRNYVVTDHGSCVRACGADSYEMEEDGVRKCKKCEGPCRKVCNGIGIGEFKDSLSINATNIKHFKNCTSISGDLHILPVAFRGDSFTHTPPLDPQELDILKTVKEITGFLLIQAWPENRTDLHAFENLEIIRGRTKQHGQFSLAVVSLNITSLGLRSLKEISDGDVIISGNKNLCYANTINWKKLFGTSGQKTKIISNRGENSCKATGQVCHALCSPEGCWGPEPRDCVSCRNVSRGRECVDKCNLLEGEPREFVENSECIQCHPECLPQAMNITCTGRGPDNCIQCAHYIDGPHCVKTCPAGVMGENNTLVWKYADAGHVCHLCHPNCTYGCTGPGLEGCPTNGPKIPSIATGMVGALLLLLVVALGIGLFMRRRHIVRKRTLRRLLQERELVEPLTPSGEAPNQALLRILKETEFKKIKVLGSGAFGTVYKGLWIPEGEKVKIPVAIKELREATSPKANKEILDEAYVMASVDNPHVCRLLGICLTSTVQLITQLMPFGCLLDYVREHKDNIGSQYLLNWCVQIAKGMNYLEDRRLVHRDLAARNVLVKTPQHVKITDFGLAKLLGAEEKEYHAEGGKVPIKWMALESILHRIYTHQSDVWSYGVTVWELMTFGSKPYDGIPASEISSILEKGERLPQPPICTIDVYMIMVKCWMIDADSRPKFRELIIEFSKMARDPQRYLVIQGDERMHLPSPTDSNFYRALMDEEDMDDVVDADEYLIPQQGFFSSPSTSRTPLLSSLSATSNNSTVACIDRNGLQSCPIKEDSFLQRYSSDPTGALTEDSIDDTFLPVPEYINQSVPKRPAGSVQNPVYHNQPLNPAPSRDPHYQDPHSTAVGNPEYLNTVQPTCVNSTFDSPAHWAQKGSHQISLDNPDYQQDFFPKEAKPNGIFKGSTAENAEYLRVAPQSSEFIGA

[8] = biological target: Follistatin-related protein 3 (Homo sapiens) (UniProt O95633); experiment: compounds binding follistatin-related protein 3 – biochemical, small-molecule microarray, 635 nm fluorescence, primary screen (AID 1105); conditions: FSTL3 binding, higher = more signal;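 also: score merges emission near 667 nm and signal to noise per printed spot across three slides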
Sequence of Follistatin-related protein 3 (Homo sapiens) (O95633 whole entry, looked up): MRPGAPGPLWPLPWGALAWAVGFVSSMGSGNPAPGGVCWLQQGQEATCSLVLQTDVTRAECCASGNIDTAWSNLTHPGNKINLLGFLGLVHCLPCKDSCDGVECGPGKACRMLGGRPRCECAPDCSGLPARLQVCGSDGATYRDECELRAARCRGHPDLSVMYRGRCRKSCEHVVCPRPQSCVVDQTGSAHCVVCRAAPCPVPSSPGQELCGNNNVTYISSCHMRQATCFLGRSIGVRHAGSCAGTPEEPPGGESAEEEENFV

[9] = biological target: Dickkopf-related protein 1 (Homo sapiens) (UniProt O94907); experiment: small molecules binding DKK1 protein – biochemical, small-molecule microarray, 635 nm fluorescence scan, primary screen (AID 1106); conditions: higher = more signal;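 also: score merges emission near 667 nm with signal to noise over three replicate slides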
Sequence of Dickkopf-related protein 1 (Homo sapiens) (O94907 whole entry, looked up): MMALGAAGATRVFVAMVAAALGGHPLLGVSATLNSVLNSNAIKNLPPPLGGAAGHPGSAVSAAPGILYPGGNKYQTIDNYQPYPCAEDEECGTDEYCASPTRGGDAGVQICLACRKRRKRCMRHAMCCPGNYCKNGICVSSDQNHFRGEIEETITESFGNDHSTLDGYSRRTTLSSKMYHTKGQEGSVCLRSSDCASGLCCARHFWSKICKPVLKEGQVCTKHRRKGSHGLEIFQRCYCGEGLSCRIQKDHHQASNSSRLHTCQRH

[10] = system: Inhibin beta A chain (activin A); experiment: small molecules binding activin A – biochemical, small-molecule microarray, 635 nm fluorescence scan, primary screen (AID 1107); conditions: INHBA, higher = more signal;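 also: mouse activin A protein probed at 4.33 µg/mL on printed slides; score merges bound-protein fluorescence near 667 nm with spot signal-to-noise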

`O=C1NC(=O)C2C1C=CC(C(O)C=Cc1ccc([N+](=O)[O-])cc1)N2Nc1ccc(Cl)cc1Cl` (stereo not given) gave a composite z-score [1] of 0.373, a composite z-score [2] of 1.19 and a composite z-score [3] of 1.17. For the same compound, the z-score [4] was -0.509 (inactive), the composite z-score [5] was 0.641 and the composite z-score [6] was 0.364. For the same compound, the composite z-score [7] was 0.41, the composite z-score [8] was 1.02 and the composite z-score [9] was 0.0567. The composite z-score [10] was 1.11.
`C=CC[C@]1(C(=O)N2CCOCC2)N=C(c2ccc(OCCCO)cc2)O[C@H]1c1ccccc1N=[N+]=[N-]` showed a composite z-score [1] of 0.945, a composite z-score [2] of 0.779 and a composite z-score [3] of 1.17. For the same compound, the z-score [4] was -1.23 (inactive), the composite z-score [5] was 0.95 and the composite z-score [6] was 1.29. For the same compound, the composite z-score [7] was 0.23, the composite z-score [8] was 0.673 and the composite z-score [9] was -0.201. For the same compound, the composite z-score [10] was 1.09.
Compound `COc1cc(CO)cc(I)c1O[C@H]1C=C(C(=O)NCCO)C[C@@H](NC[C@@H]2CCCO2)[C@@H]1O` has a composite z-score [1] of 0.922, a composite z-score [2] of -0.349 and a composite z-score [3] of -0.204. For the same compound, the z-score [4] was -0.466 (inactive), the composite z-score [5] was 0.671 and the composite z-score [6] was 0.0227. It also gave a composite z-score [7] of -0.0367, a composite z-score [8] of 0.334 and a composite z-score [9] of 0.17. It also gave a composite z-score [10] of -0.0437.
In the case of `CCCCC(=C=CC[C@@H](O)c1cccc(OCCO)c1)C[C@@H](O)c1ccccn1`, the composite z-score [1] is reported as 1.6, the composite z-score [2] is reported as -0.132 and the composite z-score [3] is reported as -0.387. The z-score [4] was -0.123 (inactive), the composite z-score [5] was 1.06 and the composite z-score [6] was 0.839. It also gave a composite z-score [7] of -0.181, a composite z-score [8] of 1.07 and a composite z-score [9] of 0.168. The composite z-score [10] was 0.869.
Compound `C=CC[C@@]1(C(=O)N2CCCCC2)N=C(c2ccc(OCCCO)cc2)O[C@@H]1c1ccccc1N=[N+]=[N-]` has a composite z-score [1] of 0.763, a composite z-score [2] of 1.19 and a composite z-score [3] of 1.07. For the same compound, the z-score [4] was -0.212 (inactive), the composite z-score [5] was 0.925 and the composite z-score [6] was 0.742. For the same compound, the composite z-score [7] was 0.249, the composite z-score [8] was 0.657 and the composite z-score [9] was -0.0197. The composite z-score [10] was 1.03.
`COc1ccc(C(=O)Nc2cccc(CN3C(=O)[C@]4(O[C@H](CCn5cc(CCO)nn5)[C@@H]([Si](C)(C)c5ccc(OC)cc5)[C@@H]4C)c4ccccc43)c2)cc1` gave a composite z-score [1] of 0.83, a composite z-score [2] of 0.601 and a composite z-score [3] of 0.127. For the same compound, the z-score [4] was 2.05 (inactive), the composite z-score [5] was 0.17 and the composite z-score [6] was 0.495. The composite z-score [7] was 0.529, the composite z-score [8] was 1.01 and the composite z-score [9] was 0.201. It also gave a composite z-score [10] of 1.55.
For `C=C(CCCC)/C(=C/C[C@H](OC(C)=O)c1ccccc1OCCO)c1cnc2ccccc2c1`, the composite z-score [1] was 0.593, the composite z-score [2] was -0.278 and the composite z-score [3] was -0.114. The z-score [4] was 1.81 (inactive), the composite z-score [5] was 0.931 and the composite z-score [6] was -0.0183. The composite z-score [7] was 0.0674, the composite z-score [8] was 0.747 and the composite z-score [9] was 0.277. It also gave a composite z-score [10] of 1.52.
`CO[C@H]1O[C@H](CO)[C@@H](OC(=O)Nc2ccccc2)[C@@H]2OC(=O)[C@@H](Cc3ccc4ccccc4c3)C/C=C/C[C@H](Cc3ccc4ccccc4c3)C(=O)O[C@@H]12` showed a composite z-score [1] of 1.08, a composite z-score [2] of 0.134 and a composite z-score [3] of 0.402. The z-score [4] was -0.916 (inactive), the composite z-score [5] was 1.08 and the composite z-score [6] was 0.899. It also gave a composite z-score [7] of 0.204, a composite z-score [8] of 0.531 and a composite z-score [9] of -0.112. The composite z-score [10] was 0.962.
Work on `COc1ccc(NN2C(C(O)c3ccc(N(C)C)cc3)C=CC3C(=O)N(C4CCCCC4)C(=O)C32)cc1` (stereo not given) yielded a composite z-score [1] of 1.01, a composite z-score [2] of 1.15 and a composite z-score [3] of 0.649. The z-score [4] was -0.438 (inactive), the composite z-score [5] was 0.635 and the composite z-score [6] was 1.3. It also gave a composite z-score [7] of 0.322, a composite z-score [8] of 0.659 and a composite z-score [9] of -0.28. For the same compound, the composite z-score [10] was 0.814.
For `Cc1ccc(/C=C/C=O)cc1`, the composite z-score [1] was 1.21, the composite z-score [2] was -0.051 and the composite z-score [3] was 0.44. The z-score [4] was -0.0631 (inactive), the composite z-score [5] was -0.0586 and the composite z-score [6] was -0.472. It also gave a composite z-score [7] of -0.817, a composite z-score [8] of -0.955 and a composite z-score [9] of -0.0317. For the same compound, the composite z-score [10] was 0.579.
With `COC(=O)[C@@]1(CCC(=O)OC(C)(C)C)N=C(c2ccc(OCCCO)cc2)O[C@H]1c1ccccc1` the composite z-score [1] was 1.22, the composite z-score [2] was 0.592 and the composite z-score [3] was 0.997. For the same compound, the z-score [4] was 0.509 (inactive), the composite z-score [5] was -0.19 and the composite z-score [6] was -0.0344. For the same compound, the composite z-score [7] was -1.03, the composite z-score [8] was -0.808 and the composite z-score [9] was -0.239. The composite z-score [10] was 0.501.
With `O=C1OCCC=C[C@H]2OC34C=CCN(CCN5CCOCC5)C(=O)[C@H]3N(CCCCCO)C(=O)[C@@H]4C12` (stereo not given in full) the composite z-score [1] was 1.44, the composite z-score [2] was -0.235 and the composite z-score [3] was -0.111. The z-score [4] was -0.78 (inactive), the composite z-score [5] was -0.35 and the composite z-score [6] was 0.454. For the same compound, the composite z-score [7] was -0.509, the composite z-score [8] was -0.379 and the composite z-score [9] was -0.041. It also gave a composite z-score [10] of -0.309.
`C=C(CCCC)/C(=C/C[C@@H](OC(C)=O)c1ccccc1OCCO)c1cc(C(=O)OC)ccc1OC` showed a composite z-score [1] of 0.175, a composite z-score [2] of -0.211 and a composite z-score [3] of -0.271. The z-score [4] was -0.5 (inactive), the composite z-score [5] was -0.104 and the composite z-score [6] was 0.098. It also gave a composite z-score [7] of -0.657, a composite z-score [8] of -0.458 and a composite z-score [9] of -0.149. For the same compound, the composite z-score [10] was 0.864.
Work on `COCCOC(=O)N1C(=O)[C@@]2(c3ccccc31)[C@H](C(=O)N1CCc3cc(OC)c(OC)cc3C1)[C@H]1C(=O)O[C@H](c3ccccc3)[C@H](c3ccccc3)N1[C@@H]2c1ccc(O)cc1` yielded a composite z-score [1] of 1.38, a composite z-score [2] of 0.0664 and a composite z-score [3] of 0.299. The z-score [4] was 0.251 (inactive), the composite z-score [5] was 0.375 and the composite z-score [6] was 0.691. It also gave a composite z-score [7] of 0.431, a composite z-score [8] of 0.671 and a composite z-score [9] of 0.503. For the same compound, the composite z-score [10] was 0.407.
For `COC(=O)[C@@]1(Cc2ccccc2)[C@H]2c3cc(C(=O)N4CCCC4)n(Cc4ccc(O)c(OC)c4)c3C[C@H]2CN1C(=O)c1ccccc1`, the composite z-score [1] was 0.117, the composite z-score [2] was 0.611 and the composite z-score [3] was 1.08. For the same compound, the z-score [4] was -2.95 (inactive), the composite z-score [5] was 0.253 and the composite z-score [6] was 0.632. For the same compound, the composite z-score [7] was -0.527, the composite z-score [8] was 0.202 and the composite z-score [9] was -0.817. It also gave a composite z-score [10] of 0.939.
`CCOc1ccc(N2C(=O)CSC2c2cccc([N+](=O)[O-])c2)cc1` (stereo not given) gave a composite z-score [1] of 0.891, a composite z-score [2] of -0.117 and a composite z-score [3] of -0.0935. The z-score [4] was -0.105 (inactive), the composite z-score [5] was 0.344 and the composite z-score [6] was 0.0863. The composite z-score [7] was 0.354, the composite z-score [8] was 0.241 and the composite z-score [9] was 0.168. The composite z-score [10] was -0.0762.
Work on `NC(=O)[C@@H]1[C@H]2C(=O)O[C@H](c3ccccc3)[C@H](c3ccccc3)N2[C@H](c2ccc(OCCO)cc2)[C@@]12C(=O)Nc1ccc(C#CC3=CCCCC3)cc12` yielded a composite z-score [1] of 1.36, a composite z-score [2] of -0.134 and a composite z-score [3] of -0.233. For the same compound, the z-score [4] was -0.857 (inactive), the composite z-score [5] was 1.21 and the composite z-score [6] was 1.32. The composite z-score [7] was 0.544, the composite z-score [8] was 0.588 and the composite z-score [9] was 0.372. It also gave a composite z-score [10] of 0.357.
